From PubChem BioAssay
Calls of active or inactive are those of the source.

How the values were obtained:
[1] = biological target: Albumin (Bos taurus) (UniProt P02769); test: bovine serum albumin binders on microarray, profiling panel, artefact control for SMM control protein annotation, biochemical, small-molecule microarray, Alexa647 label, 635/667 nm fluorescence (AID 1118); conditions: BSA-A647 binding, fluorescence 635 nm, higher = more signal;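 also: score merges 667 nm emission intensity and signal-to-noise per printed compound spot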
Albumin (Bos taurus), sequence (P02769 whole entry, looked up): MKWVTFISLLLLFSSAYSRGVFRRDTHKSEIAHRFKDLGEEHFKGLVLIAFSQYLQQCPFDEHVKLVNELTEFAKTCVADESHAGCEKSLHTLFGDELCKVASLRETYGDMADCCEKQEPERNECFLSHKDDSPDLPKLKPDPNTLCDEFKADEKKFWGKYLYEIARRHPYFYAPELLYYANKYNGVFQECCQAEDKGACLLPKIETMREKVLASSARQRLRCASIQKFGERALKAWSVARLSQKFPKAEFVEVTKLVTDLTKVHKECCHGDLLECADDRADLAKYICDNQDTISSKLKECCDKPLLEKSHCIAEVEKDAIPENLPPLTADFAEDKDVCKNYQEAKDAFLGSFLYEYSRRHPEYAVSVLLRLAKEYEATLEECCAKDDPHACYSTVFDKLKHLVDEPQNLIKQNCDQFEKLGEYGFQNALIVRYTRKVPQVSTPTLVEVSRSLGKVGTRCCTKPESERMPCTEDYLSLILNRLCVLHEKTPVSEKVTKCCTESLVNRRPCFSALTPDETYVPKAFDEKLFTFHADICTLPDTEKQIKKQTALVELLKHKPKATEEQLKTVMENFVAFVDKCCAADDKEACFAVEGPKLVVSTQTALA

[2] = small-molecule microarray binders of probe aXIP, primary screen, biochemical, NeuroSMM set, 635/667 nm fluorescence (AID 1119); conditions: higher = more signal, called active from +8 up or from −8 down;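 also: probe is the protein aXip251-270 applied at 1 µg/mL to compound-printed slides; binding of probe to printed compounds measured as 667 nm fluorescence plus signal to noise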
[3] = small-molecule binders of probe aNOTCH3, primary screen, biochemical, small-molecule microarray, 635/667 nm fluorescence (AID 1120); conditions: higher = more signal;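 also: probe is a biotin-tagged antibody raised against NOTCH3 rather than NOTCH3 protein; score merges spot fluorescence near 667 nm with spot signal to noise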
[4] = small-molecule binders of probe aNOTCH2, primary screen, biochemical, small-molecule microarray, 635/667 nm fluorescence (AID 1121); conditions: higher = more signal;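 also: score merges feature fluorescence read at 667 nm with its signal to noise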
[5] = biological target: Carbonic anhydrase 2 (Homo sapiens) (UniProt P00918); test: CAII small-molecule binders, profiling panel, biochemical, small-molecule microarray, Alexa647-labelled CAII (AID 1122); conditions: CAII-A647 binding fluorescence, higher = more signal
[6] = COS7 lysate on small-molecule microarray, probe aHis, 635 nm (AID 1123); conditions: COS7 cell lysate, fluorescence, higher = more signal;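 also: z-score combines 667nm fluorescence intensity with signal-to-noise per printed compound spot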
[7] = compound binding in COS7 lysate, probe aLAP1, primary screen, cell lysate, small-molecule microarray (AID 1124); conditions: probe aLAP1, fluorescence, higher = more signal;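 also: lysate comes from COS7 cells expressing LAP1 and is applied at 0.3 µg/mL; score merges spot fluorescence near 667 nm with signal-to-noise over triplicate slides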
[8] = system: Sam68 (KHDRBS1); test: Sam68 small-molecule binders, primary screen, biochemical, small-molecule microarray, 635 nm fluorescence (AID 1125); conditions: small-molecule microarray binding, higher = more signal;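 also: score merges 667 nm channel intensity with signal to noise over triplicate slides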
[9] = system: Chordin-like protein 2 (CHRDL2); test: CHRDL2 small-molecule binders, primary screen, biochemical, small-molecule microarray, 635 nm fluorescence (AID 1126); conditions: small-molecule microarray binding, fluorescence 635 nm; higher = more signal;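 also: printed compound slides probed with Chrdl2 protein at 4 µg/mL for 1 h at 4 C; score merges 667 nm emission intensity with signal to noise over three replicate slides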
[10] = biological target: Concanavalin-A (Canavalia ensiformis) (UniProt P02866); test: ConA small-molecule binders, primary screen, artefact control for SMM control protein annotation, biochemical, small-molecule microarray, Alexa647 label, 635 nm (AID 1127); conditions: ConA-A647 binding fluorescence, higher = more signal;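 also: z combines 667 nm emission intensity with signal-to-noise across three replicate slides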
Concanavalin-A (Canavalia ensiformis), sequence (P02866 whole entry, looked up): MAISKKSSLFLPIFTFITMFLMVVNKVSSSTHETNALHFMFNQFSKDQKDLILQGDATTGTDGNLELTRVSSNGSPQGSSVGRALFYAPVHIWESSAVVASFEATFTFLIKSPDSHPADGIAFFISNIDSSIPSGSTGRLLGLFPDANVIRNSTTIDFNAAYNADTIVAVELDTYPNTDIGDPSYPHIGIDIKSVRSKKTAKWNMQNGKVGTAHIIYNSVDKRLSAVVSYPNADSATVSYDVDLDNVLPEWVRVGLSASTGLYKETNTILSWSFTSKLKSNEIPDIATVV

[11] = anti-His antibody binders, primary screen, artefact control for SMM control protein annotation, biochemical, small-molecule microarray, 635 nm fluorescence (AID 1128); conditions: anti-His Alexa647 antibody binding, higher = more signal;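 also: score merges feature fluorescence with signal-to-noise for each printed compound spot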
[12] = system: Human papillomavirus type 1a E7 protein (residues 1-88); test: HPV1a E7 small-molecule binders, primary screen, biochemical, small-molecule microarray, residues 1-88, 635 nm (AID 1129); conditions: small-molecule microarray binding, fluorescence 635 nm; higher = more signal
[13] = biological target: Focal adhesion kinase 1 (Homo sapiens) (UniProt Q05397); test: small-molecule microarray binders of FAK, primary screen, biochemical, 635/667 nm fluorescence, BSA, DTT (AID 1130); conditions: PTK2 binding, 635 nm fluorescence, higher = more signal;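 also: composite of spot emission at 667 nm and signal to noise over triplicate slides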
Focal adhesion kinase 1 (Homo sapiens), sequence (Q05397 whole entry, looked up): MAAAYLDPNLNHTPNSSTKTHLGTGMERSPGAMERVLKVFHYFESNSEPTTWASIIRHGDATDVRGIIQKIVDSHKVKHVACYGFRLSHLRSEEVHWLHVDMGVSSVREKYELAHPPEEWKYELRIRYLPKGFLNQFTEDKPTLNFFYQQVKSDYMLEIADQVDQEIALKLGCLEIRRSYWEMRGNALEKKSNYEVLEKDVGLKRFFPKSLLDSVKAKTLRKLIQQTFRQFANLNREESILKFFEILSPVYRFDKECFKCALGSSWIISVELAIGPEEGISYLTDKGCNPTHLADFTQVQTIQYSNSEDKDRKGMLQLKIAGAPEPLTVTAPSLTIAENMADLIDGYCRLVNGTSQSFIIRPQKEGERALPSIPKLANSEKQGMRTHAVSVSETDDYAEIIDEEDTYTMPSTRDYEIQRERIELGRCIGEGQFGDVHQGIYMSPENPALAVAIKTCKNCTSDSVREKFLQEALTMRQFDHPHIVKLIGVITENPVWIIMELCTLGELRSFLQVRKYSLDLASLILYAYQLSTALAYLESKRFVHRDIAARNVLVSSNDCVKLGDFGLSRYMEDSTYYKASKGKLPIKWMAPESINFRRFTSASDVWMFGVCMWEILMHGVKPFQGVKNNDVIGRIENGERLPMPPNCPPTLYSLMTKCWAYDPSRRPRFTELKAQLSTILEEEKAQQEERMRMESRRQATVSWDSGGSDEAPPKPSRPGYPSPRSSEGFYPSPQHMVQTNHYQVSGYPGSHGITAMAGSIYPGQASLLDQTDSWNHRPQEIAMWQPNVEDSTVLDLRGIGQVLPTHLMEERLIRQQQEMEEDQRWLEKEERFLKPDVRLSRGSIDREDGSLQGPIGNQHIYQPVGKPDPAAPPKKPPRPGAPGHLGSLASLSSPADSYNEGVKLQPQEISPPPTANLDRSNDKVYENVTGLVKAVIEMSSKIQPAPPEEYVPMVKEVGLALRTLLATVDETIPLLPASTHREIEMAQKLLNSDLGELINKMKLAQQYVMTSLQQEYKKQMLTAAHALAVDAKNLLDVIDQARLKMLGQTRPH

[14] = system: Fibrinogen (Alexa647-labelled); test: fibrinogen binders on compound microarrays, profiling panel, artefact control for SMM control-protein annotation, biochemical, small-molecule microarray, 635/667 nm fluorescence (AID 1131); conditions: fibrinogen-A647 binding fluorescence, higher = more signal;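 also: z-score merges 667 nm fluorescence with per-spot signal-to-noise over triplicate slides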
[15] = biological target: Follistatin (Homo sapiens) (UniProt P19883); test: follistatin binders on small-molecule microarrays, primary screen, biochemical, small-molecule microarray, 635/667 nm fluorescence (AID 1132); conditions: FST binding, 635 nm fluorescence, higher = more signal
Follistatin (Homo sapiens), sequence (P19883 whole entry, looked up): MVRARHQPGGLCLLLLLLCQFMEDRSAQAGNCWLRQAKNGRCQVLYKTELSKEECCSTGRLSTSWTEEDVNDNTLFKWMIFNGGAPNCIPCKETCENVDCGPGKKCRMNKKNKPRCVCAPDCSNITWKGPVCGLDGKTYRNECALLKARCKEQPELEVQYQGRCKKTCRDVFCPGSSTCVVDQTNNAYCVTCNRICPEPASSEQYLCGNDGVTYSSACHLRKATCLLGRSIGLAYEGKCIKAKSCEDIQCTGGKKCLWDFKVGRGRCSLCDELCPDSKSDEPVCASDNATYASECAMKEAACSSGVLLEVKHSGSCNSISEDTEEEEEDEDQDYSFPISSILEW

[16] = biological target: Fibroblast growth factor 2 (Homo sapiens) (UniProt P09038); test: FGF2 binders on small-molecule microarrays, primary screen, biochemical, small-molecule microarray, 635/667 nm fluorescence (AID 1133); conditions: small-molecule microarray binding, FGF2, fluorescence 635/667; higher = more signal
Fibroblast growth factor 2 (Homo sapiens), sequence (P09038 whole entry, looked up): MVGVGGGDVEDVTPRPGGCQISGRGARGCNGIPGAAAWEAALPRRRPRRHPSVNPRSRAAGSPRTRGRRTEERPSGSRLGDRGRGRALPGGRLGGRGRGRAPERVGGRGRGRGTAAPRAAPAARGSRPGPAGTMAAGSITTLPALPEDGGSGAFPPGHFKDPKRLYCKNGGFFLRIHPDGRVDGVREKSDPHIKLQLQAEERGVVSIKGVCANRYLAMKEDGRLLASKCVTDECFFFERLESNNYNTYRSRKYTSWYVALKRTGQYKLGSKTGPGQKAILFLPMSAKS

[17] = mitochondrial membrane potential change in A549 cells, profiling panel, cell-based, JC-1 fluorescence, basal, 24 h, 100 nL (AID 1138); conditions: higher = more signal;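 also: A549 lung adenocarcinoma cells under basal conditions with no added stimulus; test concentration not given here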
[18] = system: Lefty1; test: Lefty1 binders on small-molecule microarrays, primary screen, biochemical, small-molecule microarray, 635/667 nm fluorescence (AID 1139); conditions: small-molecule microarray binding, fluorescence 635/667; higher = more signal
[19] = system: wheat germ agglutinin (Triticum aestivum), Alexa647-labelled; test: wheat germ agglutinin binders on compound microarrays, profiling panel, artefact control for SMM control-protein annotation, biochemical, small-molecule microarray, 635/667 nm fluorescence (AID 1140); conditions: WGA-A647 binding, 635 nm fluorescence, higher = more signal;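 also: score merges 667 nm feature emission with signal to noise over triplicate slides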
[20] = biological target: Luciferin 4-monooxygenase (Photinus pyralis) (UniProt P08659); test: firefly luciferase enzyme inhibitors, primary screen, biochemical, luminescence, purified enzyme, 2006 set (AID 1141); conditions: SteadyGlo luminescence, 30 min, higher = more signal, called active from +8 up or from −8 down;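 also: cell-free assay with purified firefly luciferase at 100 ng per well in PBS; test concentration not given here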
Luciferin 4-monooxygenase (Photinus pyralis), sequence (P08659 whole entry, looked up): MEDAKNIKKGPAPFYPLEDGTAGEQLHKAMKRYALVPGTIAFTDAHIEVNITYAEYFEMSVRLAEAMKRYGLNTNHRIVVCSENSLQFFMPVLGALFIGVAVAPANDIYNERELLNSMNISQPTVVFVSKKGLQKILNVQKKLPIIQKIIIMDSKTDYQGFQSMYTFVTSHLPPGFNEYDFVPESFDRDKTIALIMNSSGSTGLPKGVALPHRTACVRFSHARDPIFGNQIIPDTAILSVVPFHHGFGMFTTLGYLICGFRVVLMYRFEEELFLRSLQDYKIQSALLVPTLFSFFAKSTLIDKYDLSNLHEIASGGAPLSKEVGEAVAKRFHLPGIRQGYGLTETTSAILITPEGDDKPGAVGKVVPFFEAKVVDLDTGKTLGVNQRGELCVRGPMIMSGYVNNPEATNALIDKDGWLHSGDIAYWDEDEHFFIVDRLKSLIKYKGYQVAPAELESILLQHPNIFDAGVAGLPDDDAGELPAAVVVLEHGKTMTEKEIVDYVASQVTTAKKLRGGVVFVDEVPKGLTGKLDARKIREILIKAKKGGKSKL

SMILES	composite z-score [1]	composite Z-score [2]	composite z-score [3]	composite z-score [4]	composite z-score [5]	composite z-score [6]	composite z-score [7]	composite z-score [8]	composite z-score [9]	composite z-score [10]	composite z-score [11]	composite z-score [12]	composite z-score [13]	composite z-score [14]	composite z-score [15]	composite z-score [16]	z-score [17]	composite z-score [18]	composite z-score [19]	z-score [20]
COc1ccc(O[C@@H]2[C@H](O)CO[C@@H]2C=Cc2ccccc2)cc1	-0.0176	0.0831 (inactive)	-0.0343	-0.115	-0.053	-0.39	0.0909	0.0255	0.211	0.37	-0.198	-0.222	0.166	-0.223	0.409	0.758	-0.464	0.397	-0.124	-0.451 (inactive)
COc1ccc(O[C@H]2C=C[C@@H](c3ccccc3)O[C@@H]2CON=C2[C@H]3CCn4c(=O)n(-c5ccccc5)c(=O)n4[C@H]3[C@H](O)[C@@H]3O[C@H]23)cc1	0.67	0.125 (inactive)	-0.0282	-0.132	0.405	0.455	0.244	1.18	0.276	0.817	-0.444	1.05	0.0673	0.335	0.356	0.199	-0.336	0.451	0.883	0.618 (inactive)
CCOC(=O)[C@H](CC(C)C)NC(=O)CCC1CC(OC(=O)NCc2cccc3ccccc23)CC2(CCCC(COC(=O)NCc3cccc(C(F)(F)F)c3)O2)O1 (stereo not given in full)	-0.105	0.041 (inactive)	-0.0113	-0.146	-0.0249	0.0261	0.127	0.046	0.964	0.139	-0.206	0.492	-0.0868	0.52	0.312	0.231	0.841	0.42	0.0501	0.421 (inactive)
C=CC[C@@H]1C=C[C@H](ON=C[C@@H](C)[C@H](OCc2ccccc2)C(C)C)[C@@H](CO)O1	0.744	-0.315 (inactive)	-0.276	-0.221	-0.115	0.502	0.103	0.0186	0.157	-0.817	-0.304	-0.324	-0.472	-1.67	-0.386	-0.178	-0.922	0.521	-0.0625	0.888 (inactive)
C#CCCCON=C1C[C@@H](O)[C@@H](O)[C@@H]2[C@@H]3C(=O)N(Cc4ccccc4)C(=O)[C@@H]3CC[C@@H]12	0.745	0.23 (inactive)	-0.03	-0.178	-0.103	-0.0919	-0.0209	-0.492	0.0362	-0.324	0.309	-0.032	0.0147	-0.691	-0.0389	0.0054	0.477	0.19	0.249	0.807 (inactive)
C[C@@H]1C=CCC(=O)OC[C@H]2O[C@@H](C=C[C@@H]2O)[C@H](C)C=CCC(=O)OC1	-0.861	4.07 (inactive)	0.0903	-0.0903	-0.5	-1.26	-0.307	-0.419	1.6	-1.65	0.341	-0.813	1.7	-1.06	1.56	1.98	2.16	1.71	-0.513	-1.82 (inactive)
C[C@@H](c1ccccc1)N1C(=O)[C@H]2[C@H]3[C@H](O)[C@H](O)CC(=NO[C@@H]4O[C@H](CO)[C@@H](O)[C@H](O)[C@H]4O)[C@@H]3CC[C@H]2C1=O	0.423	-0.766 (inactive)	0.0996	-0.109	-0.157	0.335	-0.0315	0.258	0.25	0.411	0.26	0.585	-0.0533	0.19	0.31	0.281	0.269	0.351	-0.0604	0.351 (inactive)
CCOC(=O)[C@H](Cc1ccccc1)NC(=O)CCC1CC(OC(=O)NCc2cccc3ccccc23)CC2(CCCC(COC(=O)NCCC(C)C)O2)O1 (stereo not given in full)	0.793	0.142 (inactive)	-0.0956	-0.133	0.742	0.426	0.23	-1.08	-0.0587	0.653	0.603	-0.431	-0.225	0.604	0.123	-0.278	-0.0858	0.129	0.757	0.871 (inactive)
CCCNC(=O)OC[C@H]1O[C@H](CCON=Cc2ccc(C(=O)N3[C@H](c4ccc(C)cc4)[C@@H](C)CC[C@H]3C(=O)OC)cc2)C=C[C@@H]1Oc1ccc(OC)cc1	0.315	0.0856 (inactive)	-0.321	-0.172	-0.0309	0.526	0.735	1.08	0.274	0.279	1.77	0.838	0.315	0.88	0.277	0.666	-0.195	0.58	0.236	0.407 (inactive)
C[C@H](ON=C1[C@H]2CCn3c(=O)n(-c4ccccc4)c(=O)n3[C@H]2[C@H](O)[C@@H]2O[C@H]12)c1cn([C@H](CO)Cc2ccccc2)nn1	0.426	-0.285 (inactive)	-0.0788	-0.0888	0.407	0.183	0.29	0.168	0.388	1.06	-0.692	0.588	0.273	0.985	0.3	0.646	-0.717	0.572	0.742	-0.0281 (inactive)
CCN1C(=O)[C@H]2[C@H]3[C@H](O)[C@H](O)CC(=NO[C@@H](C)c4cn([C@H](CO)Cc5ccccc5)nn4)[C@@H]3CC[C@H]2C1=O	0.233	0.299 (inactive)	-0.0581	-0.184	0.556	0.875	0.547	1.28	0.399	0.941	3.32	1.11	-0.0643	0.752	0.579	0.894	-0.719	0.926	1.05	0.465 (inactive)
